# Results from ChEMBL document CHEMBL3988442, “University of Dundee, Small-Polar-MMV Screening Library” (2021).
# Tests used:
# [1] = target: T1, Aspartate--tRNA(Asp/Asn) ligase (Mycobacterium tuberculosis (strain ATCC 25618 / H37Rv)) (UniProt P9WFW3); assay: Assay for Asp RNA synthetase-1 from Mycobacterium tuberculosis; type: functional; set-up: scale not given: direction of the effect not stated beside the values; conditions: 30 µM; note: in the data most compounds retested in dose-response had high values
# T1 sequence (whole entry): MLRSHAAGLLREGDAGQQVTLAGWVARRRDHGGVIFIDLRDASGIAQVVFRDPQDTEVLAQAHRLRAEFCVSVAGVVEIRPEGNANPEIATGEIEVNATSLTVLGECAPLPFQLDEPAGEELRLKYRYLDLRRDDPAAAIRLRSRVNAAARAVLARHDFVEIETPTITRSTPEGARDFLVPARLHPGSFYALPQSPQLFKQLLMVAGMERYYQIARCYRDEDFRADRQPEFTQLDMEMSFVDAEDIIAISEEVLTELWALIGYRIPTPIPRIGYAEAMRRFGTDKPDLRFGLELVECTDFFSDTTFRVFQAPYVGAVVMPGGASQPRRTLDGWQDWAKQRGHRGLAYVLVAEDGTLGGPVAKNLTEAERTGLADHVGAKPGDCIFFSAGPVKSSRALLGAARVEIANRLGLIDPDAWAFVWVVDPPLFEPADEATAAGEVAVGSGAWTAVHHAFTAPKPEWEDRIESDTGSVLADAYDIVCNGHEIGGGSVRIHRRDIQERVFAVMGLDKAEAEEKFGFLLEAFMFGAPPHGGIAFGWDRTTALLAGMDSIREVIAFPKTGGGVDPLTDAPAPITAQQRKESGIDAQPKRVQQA
# [2] = target: Shiga toxin 2 (Escherichia coli O157:H7) (UniProt P09385+P09386); assay: E. coli 0.157:H7 Shiga Toxin SOP - stx2 screening assay; type: functional; set-up: scale not given: direction of the effect not stated beside the values; conditions: 30 µM
Structure (SMILES),Percent Effect [1],Percent Effect [2]
CN1CCc2c(C#N)c(NCCCN3CCOCC3)n3cnnc3c2C1,5.9%,5.95%
O=C(CSc1ccncc1)N1C[C@H]2CC[C@@H]1CN(Cc1cccnc1)C2,2.67%,-11.3%
Cc1cnc(C(=O)N2CCc3ncnc(C)c3CC2)cn1,0.251%,-27.4%
Cn1nc(C2CCCN(C(=O)CO)C2)cc1O (stereo not drawn),3.92%,10.4%
COc1ncccc1NC(=O)NC1CCOc2ccccc21 (stereo not drawn),-3.76%,-5.5%
O=C(NCCc1ccc(Cl)s1)NCc1nnc2n1CCC2,2.25%,22.9%
CC(C)Cc1nc(OCC(N)=O)c(C#N)c2c1CCC2,2.64%,-13.7%
CCC(O)CN1CCN(C(=O)c2sccc2OC)CC1 (stereo not drawn),0.995%,-39.9%
CC(C)n1ccnc1C1CCN(C(=O)c2ccccc2)CC1,-4.71%,12.4%
Cn1ncc2c1C(COCC1CC1)CN(Cc1nccs1)C2 (stereo not drawn),11.3%,-37.3%
O=C(CSc1ccc2c(c1)OCCO2)NS(=O)(=O)C1CCCCC1,1.67%,-14%
COc1ccc(CN2CCCCC2CNC(=O)OC(C)(C)C)cc1F (stereo not drawn),-1.76%,6.58%
Cn1nc2c(cc1=O)CN(Cc1nc(C(C)(C)C)no1)CC2,50.6%,0.187%
c1ccc(-c2noc(CN3CCOC(Cn4cccn4)C3)n2)nc1 (stereo not drawn),-2.01%,11.3%
CSc1ncccc1C(=O)NCc1ccc(CS(=O)(=O)NC(C)C)cc1,4%,6.55%
CN(C)c1ccc(CCCNC(=O)Nc2ccc(C#N)cc2)cc1,-1.77%,-44.4%
CCCn1ccc2ccc(NC(=O)N(C)CCOC)cc21,-4.94%,-13.1%
CCCn1[nH]cc/c1=N\C(=O)CN1CCn2c(nnc2C2CC2)C1,-2.17%,25.6%
O=C(CCc1ccccn1)N1CCN(C(=O)CC2CCCCC2)CC1,-2.28%,3.5%
O=C(C1=CCCCC1)N1CCC2(CC1)COC(COc1ccccn1)C2 (stereo not drawn),0.351%,-19.1%
CCn1ncnc1C(C)NC(=O)C1CCN(C(=O)COC)CC1 (stereo not drawn),6.73%,11.1%
CC(C)(C)C(=O)N1CCC2(COCc3cnc(N4CCOCC4)nc32)C1 (stereo not drawn),3.22%,-15.4%
CN1CCN(c2cc(CCNC(=O)C3CCC3)nc(C3CC3)n2)CC1,-3.83%,-18.7%
COc1ccc(-c2cc(C3CCCCCN3S(=O)(=O)N(C)C)on2)cc1 (stereo not drawn),-5.4%,-17.1%
CCCN1CCN(C(=O)c2scnc2C)CC1,-0.389%,5.75%

Structure (SMILES),Percent Effect [1],Percent Effect [2]
COC(=O)c1cc(C(=O)N2CCOCC2(C)C)n(-c2ccccc2)n1,-4.48%,13.3%
Cc1cc(C)n(CC2CCCN2CC(=O)N(C)C)n1 (stereo not drawn),-2.12%,10.1%
Cc1nn(C)c2c(=O)n(CC(=O)Nc3cc(Cl)cc(Cl)c3)nnc12,-7.23%,-36.8%
CCc1nc(C)c(C(=O)NCCN2CCC(C)CC2)s1,-0.879%,-68.3%
Cc1nc(CNC(C)c2ccc(OCC(=O)NC3CC3)cc2)cs1 (stereo not drawn),2.43%,-66.5%
Cc1nc(N2CCCCC2)ncc1C(=O)N1CC(C)(C)[C@@](C)(O)C1,4.7%,3.19%
CC(C)c1nc(C2CCCN(C(=O)c3ccc4nccn4c3)C2)no1 (stereo not drawn),4.61%,29.2%
CC(O)CN1CCC(CNCc2cccc(C(N)=O)c2)CC1 (stereo not drawn),-0.954%,12.7%
CN1Cc2c(C(=O)Nc3cccnc3)ncn2-c2ccccc2S1(=O)=O,-2.67%,6.47%
Cc1csc([C@@H]2C[C@@H]3CCN(C(=O)c4ccnnc4)C[C@H]3O2)n1,-2.11%,-6.67%
Cc1ccc(CCC(=O)N(C)CCN2CCOCC2)c(C)c1,-4.01%,-8.65%
Cc1ccc(CC(=O)N2CSCC2C(=O)N(C)Cc2ccco2)o1 (stereo not drawn),8.09%,12%
CCN(CC)C(=O)Cn1ccc2cc(NC(=O)C3CC3)ccc21,-1.5%,-4.48%
COc1ccc(NC(=O)c2ccc[nH]2)c(N2CCN(C(C)=O)CC2)n1,1.11%,0.954%
NC(=O)c1ccc(OCC(=O)N2CCCC(n3cccn3)C2)cc1 (stereo not drawn),-4.7%,26%
N#Cc1ccc(F)c(CN2CCCC2Cn2cnc3ccccc32)c1 (stereo not drawn),-0.466%,31.2%
CCOCCC(=O)N1CCCN(Cc2csc(CC)n2)CC1,-0.742%,-4.81%
CN(C)S(=O)(=O)N1CCC(Oc2ccc(C#N)cc2)CC1,0.641%,-1.14%
CN1CCC/C1=N\S(=O)(=O)c1ccc(NC(=O)CCc2cccs2)cc1,1.3%,-144%
CCc1[nH]ncc1C(=O)N1CCCC(n2cccn2)C1 (stereo not drawn),-2.98%,3.89%
Cc1nc(C)n(CC2CCCCN2CCCS(=O)(=O)N(C)C)n1 (stereo not drawn),1.48%,-34.2%
O=C(c1ccc(F)cc1F)N1C[C@@H](O)[C@H](N2CCOCC2)C1,4.46%,-20.4%
O=C(Cc1ccccc1)N1CCC2(CC(=O)N(c3cccc(F)c3)C2)C1 (stereo not drawn),-1.85%,10.2%
Cc1noc(C(C)C)c1C(=O)NCCN1CCCCCC1=O,2.13%,-4.24%
Cc1c(F)cc(C(=O)O)cc1S(=O)(=O)Nc1ccc2c(c1)OCCO2,2.32%,10.9%

Structure (SMILES),Percent Effect [1],Percent Effect [2]
Cc1ccc(NC2CCN(C(=O)CCc3ccco3)CC2)nn1,0.0874%,19.2%
COc1c(C2CCCN2C(=O)Cc2c(C)noc2C)c(C)nn1C (stereo not drawn),-3.25%,6.14%
c1cnnc(N2CCCC2CNCc2nc3ccccc3o2)c1 (stereo not drawn),7.18%,-25.7%
Nc1nc(CCC(=O)N2CCOC(CC3CCCCC3)C2)cs1 (stereo not drawn),-4.71%,19%
CSc1ccc(C(CN)N2CCc3sccc3C2)cc1 (stereo not drawn),-1.53%,-31.4%
CCc1nc(CN2CCCC(N(C)Cc3cnn(C)c3)C2)no1 (stereo not drawn),0.747%,-30.2%
COc1ccc(C2Nc3ccccc3C3=NCCCN32)cc1OC (stereo not drawn),3.81%,-2.36%
CCc1ncc(C(=O)N2CCOCC2c2c(C)n[nH]c2C)s1 (stereo not drawn),2.97%,7.37%
O=C(Cc1cccc(F)c1)NCCNCc1cccc(O)c1,4.95%,-12.7%
CN(Cc1ccccc1)CC(O)Cn1cnc2c(cnn2C)c1=O (stereo not drawn),-0.522%,-8.29%
CC(CN1CCCC1)C(=O)N1CCC(c2nccn2CC2CC2)CC1 (stereo not drawn),-0.479%,-15.6%
CCN(Cc1ccc2c(c1)OCO2)Cc1nc(C)no1,4.08%,23.9%
CC(C)CC(=O)N1CCN(C(=O)N(C)C)CC2(CC(=O)N(C)C2)C1 (stereo not drawn),1.73%,1.92%
CN(Cc1ccsc1)C(=O)Nc1cccnc1N1CCCC1,1.88%,-69.4%
CS(=O)(=O)N1CCC[C@]2(C[C@@H](Oc3ncccc3F)CO2)C1,7.67%,-11.6%
N#Cc1ccccc1C(=O)N1CCC2(CC(=O)NC2=O)C1 (stereo not drawn),-0.613%,-0.393%
NS(=O)(=O)CCNC(=O)c1nnn(-c2ccccc2)c1C1CC1,2.35%,-12.7%
COCC(=O)N1CCC(c2noc3nc(C)cc(C(F)(F)F)c23)CC1,3.71%,-10.9%
O=c1c(-c2ccnc(NC3CCOCC3)n2)cnc2sc(Cl)cn12,-3.81%,-50%
Cc1cnc(CN(C)C2CCN(CC(=O)N(C)c3nccs3)C2)o1 (stereo not drawn),-1.66%,-15.8%
CCC(=O)N1CCC2(CC1)COc1ccccc1S(=O)(=O)N(C)C2,-1.57%,6.18%
O=C(c1ccc[nH]1)N1CCC(c2nccn2Cc2ccncc2)CC1,5.61%,-10.8%
Cc1noc(C)c1CCC(=O)N1CCN(CCn2cccn2)CC1,-5.26%,-11.4%
Cc1ncc(CNC(=O)CCc2cccc(F)c2)c(C2CCCN2C)n1 (stereo not drawn),1.77%,-9.03%
